# The source made the active and inactive calls. How the source made its calls: active means hit-call score of the fitted dose curve at least 0.9, where 1 is the maximum; inactive means score below 0.9.
# Test: BSK_SAg_Proliferation: Cell Proliferation Assessment in the BioMAP Diversity Plus: SAg Assay (AID 2283095)
# Conditions: primary human HUVEC with PBMC
# Description: BSK_SAg is a cell-based, multiplexed-readout assay that uses umbilical vein endothelium and peripheral blood mononuclear cells, a human vascular primary cell co-culture, with measurements taken at 24 hours after chemical dosing in a 96-well plate.BSK_SAg_Proliferation is an assay component in the BSK_SAg assay. It measures protein content, a form of viability reporter, as detected with absorbance signals by Sulforhodamine staining technology. Data from the assay component BSK_SAg_Proliferation was analyzed into 1 assay endpoint. This assay endpoint, BSK_SAg_Proliferation, was analyzed with bidirectional fitting relative to DMSO as the negative control and baseline of activity. Using a type of viability reporter, measures of total protein for gain or loss-of-signal activity can be used to understand the viability at the cellular-level. Furthermore, this assay endpoint can be referred to as a secondary readout, because this assay has produced multiple assay endpoints where this one serves a viability function. To generalize the intended target to other relatable targets, this assay endpoint is annotated to the cell cycle intended target family, where the subfamily is proliferation.
# The levels of cell surface (or secreted, indicated by the prefix "s") biomarker endpoints were measured by ELISA. Overt cytotoxicity to cells in confluent adherent cultures (all systems other than the BT system) was assessed by measuring total protein levels using sulforhodamine B (SRB) staining in parallel cultures at the time of biomarker measurements, indicated as SRB endpoints. For proliferation assays for adherent cell types, individual cell types are cultured at sub-confluence and relative cell numbers quantified by SRB staining at time points optimized for each system (48 h: 3C and CASM3C systems; 72 h: BT and HDF3CGF systems; 96 h: SAg system). SRB was performed by staining cells with 0.1% SRB after fixation with 10% TCA and reading wells at 560 nm.Viability and proliferation of PBMC (T cells) was quantified by Alamar Blue reduction for the SAg and BT systems. For PBMC viability (referred to as PBMC Cytotoxicity within the assay endpoint names), cells were plated (75,000/well in a 96-well plate) and then chemical samples added for 1 h before addition of activators, SEB and TSST-1 (20 ng/mL final concentration each). Cells were incubated for 90 h. Then, Alamar Blue (20 uL/well) (Invitrogen, Cat DAL1100) was added for 6 h, and the plates were read with a fluorescence microplate reader at 546/580 nm (excitation/emission). For PBMC proliferation, cells were plated and activated as above but incubated for only 16 h prior to addition of Alamar Blue. Plates were read after 6 h.
Structure (SMILES),outcome,AC50
O=[Si]=O,inactive,–
CO[C@@H]1COCC[C@@H]1N[C@@H]1CC[C@@](C(=O)N2CCc3ncc(C(F)(F)F)cc3C2)(C(C)C)C1,inactive,–
CC(C)COC(=O)CCCCC(=O)OCC(C)C,inactive,–
O=C(Oc1ccccc1)c1cccc(C(=O)Oc2ccccc2)c1,–,24.2 µM (active)
COc1ccc(OC(F)(F)F)cc1CN[C@H]1CCCN[C@H]1c1ccccc1,–,32.6 µM (active)
O=C1NC(=O)C(c2ccccc2)(c2ccccc2)N1,inactive,–
CCCCCCCCCC[N+](C)(C)[O-],inactive,–
CCCCC(CC)COP(=O)(OCC(CC)CCCC)OCC(CC)CCCC (stereo not given),–,5.3 µM (active)
O=C(O)c1cccnc1,inactive,–
Nc1nc(Cl)nc2c1ncn2[C@H]1C[C@H](O)[C@@H](CO)O1,–,0.147 µM (active)
O=C(O)c1[nH]n(-c2ccc(S(=O)(=O)O)cc2)c(=O)c1N=Nc1ccc(S(=O)(=O)O)cc1,inactive,–
NCCOCCOCCN,inactive,–
CCC(C)N(C)C(=O)c1cc2ccccc2c(-c2ccccc2Cl)n1 (stereo not given),inactive,–
Cc1ccc(C(C)(C)C)c(O)c1,inactive,–
C=CCc1ccc(OC)c(OC)c1,inactive,–
O=C(O)CC(O)(CC(=O)O)C(=O)O,inactive,–
O=C(O)CN(CC(=O)O)CC(=O)O,–,29.1 µM (active)
O=NO,inactive,–
COC(=O)CCC(=O)OC,inactive,–
CS(=O)(=O)c1ccc([C@@H](C[C@H]2CCC(=O)C2)C(=O)Nc2cnccn2)cc1Cl,inactive,–

Structure (SMILES),outcome,AC50
O=C1O[C@H]([C@H](O)CO)C(O)=C1O,–,12 µM (active)
CC(=O)CC(c1ccccc1)c1c(O)c2ccccc2oc1=O (stereo not given),inactive,–
CCCC(=O)O,–,33.7 µM (active)
CCc1nc(N)nc(N)c1-c1ccc(Cl)cc1,inactive,–
C/C=C/C=C/C(=O)O,inactive,–
CC(C)(O)c1ccc(CNC(=O)c2cccnc2Oc2ccc(F)cc2)cc1,inactive,–
c1ccc2occc2c1,inactive,–
CCN(CC)CCOc1ccc(C(=C(Cl)c2ccccc2)c2ccccc2)cc1,–,3.54 µM (active)
Cc1cc(Cc2ccc(N)c(C)c2)ccc1N,inactive,–
CN(C)C(=O)NC1(c2ccccc2)CCN(CCC[C@]2(c3ccc(Cl)c(Cl)c3)CCCN(C(=O)c3ccccc3)C2)CC1,–,7.39 µM (active)
CCCCCCCCCCCCCCCCO,inactive,–
CC(=O)O[C@]1(C(C)=O)CC[C@H]2[C@@H]3C=C(Cl)C4=CC(=O)[C@@H]5C[C@@H]5[C@]4(C)[C@H]3CC[C@@]21C,inactive,–
CC(=O)[C@@]1(O)CC[C@H]2[C@@H]3CCC4=CC(=O)CC[C@]4(C)[C@H]3CC[C@@]21C,inactive,–
CC(C)c1cccc(C(C)C)c1,inactive,–
CCCCOC(=O)CCCCC(=O)OCCCC,inactive,–
CSc1ccc(Oc2ccc(S(N)(=O)=O)cc2CN(C)C)cc1C,–,23.3 µM (active)
CCCCC(CC)COC(=O)CCCCCCCC(=O)OCC(CC)CCCC (stereo not given),inactive,–
CC(=O)OC1CC(C)OC(C)O1 (stereo not given),–,13.5 µM (active)
O=C1c2c(O)cccc2Cc2cccc(O)c21,inactive,–
Cc1cn([C@H]2C=C[C@@H](CO)O2)c(=O)[nH]c1=O,inactive,–

# Reference: PubChem BioAssay (EPA / NIEHS)
